This is a sample that favours compounds with a hit; in the whole collection about 7.7% have one here.
Shh pathway inh: Hedgehog pathway signaling inhibitors, primary screen, luminescence, Shh-LIGHT2 cells, Gli-luciferase. Shh-LIGHT2 Gli-luciferase reporter, 30 h. inhibition, % (test concentration not listed). hit rate 2.1% among 22,000;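 active means mean inhibition across valid replicates above about 65%, limit read from the data; inconclusive means mean under the limit, yet half or more replicates past it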;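 further: pathway switched on by Shh-conditioned medium diluted 1 in 25 in low serum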
NOMO-1 viab: NOMO-1 AML cell viability reduction, primary screen, STK33 inhibitor project, CellTiter-Glo luminescence | NOMO-1 AML viability, 72 h | inhibition, % (test concentration not listed) | hit rate 7.5% among 37,000 | AID 2330, 2010; in the data active means inhibition above about 80%; inconclusive means no clear call, values can overlap the other calls
PD-1 reverse act: activators reversing PD-1 mediated T-cell inhibition, primary screen, luminescence, primary human CD4 T cells, PD-L1 beads; CellTiter-Glo 96 h; activation, % (test concentration not listed); 29,000 tested, under 10 active; call rule not given here
Large screens that a line does not name were inactive.

C[C@@H]1CCCCO[C@H](CN(C)Cc2ccc(C(F)(F)F)cc2)[C@@H](C)CN([C@H](C)CO)C(=O)c2cc(NC(=O)NC3CCCCC3)ccc2O1	NOMO-1 viab 94
Cn1c(SCC(=O)Nc2sc3c(c2C#N)CCCC3)nnc1-c1ccc(Cl)cc1Cl	none (no result: Shh pathway inh)
Cc1ccc(NC(=O)c2ccc(CSc3ncnc4nc[nH]c34)cc2)cc1	none
C/C(=C\CC(C)(C)CCC(=O)c1ccoc1)C(=O)O	none
CCc1ccccc1NC(=O)CSc1ncnc2sc(C)c(C)c12	none (no result: Shh pathway inh)
COc1ccc(S(=O)(=O)Nc2ccc3c(c2)C(=O)N([C@H](C)CO)C[C@H](C)[C@@H](CN(C)C(=O)Nc2ccc(F)cc2)OCCCC[C@@H](C)O3)cc1	Shh pathway inh 74 (no result: PD-1 reverse act)
C=C(C(=O)O[C@H]1C/C(C)=C\CC/C(CO)=C\[C@H]2OC(=O)C(=C)[C@H]12)C(O)CO (some centres not stated)	none
C[C@@H]1CCCCO[C@@H](CN(C)C)[C@@H](C)CN([C@H](C)CO)C(=O)c2cc(NC(=O)Nc3ccccc3)ccc2O1	NOMO-1 viab 108
O=C(CSc1nc(Nc2ccccc2)nc(Nc2ccccc2)n1)N1CCN(c2ccccc2)CC1	none (no result: Shh pathway inh)
COc1ccc(CN(C)C[C@@H]2OCCCC[C@@H](C)Oc3ccc(NS(=O)(=O)c4ccc(OC)cc4)cc3C(=O)N([C@H](C)CO)C[C@@H]2C)cc1	none (no result: Shh pathway inh)
COc1ccc(NC(=S)NCc2cn(-c3ccccc3)nc2-c2ccccc2)cc1OC	none (no result: Shh pathway inh, PD-1 reverse act)
C[C@H]1CN([C@@H](C)CO)C(=O)c2cccc(NC(=O)Nc3ccccc3)c2O[C@@H]1CN(C)Cc1ccccc1	none (no result: PD-1 reverse act)
COc1ccc(-c2ccc(C#N)c(SCC(=O)Nc3cccc(C(F)(F)F)c3)n2)cc1	none (no result: Shh pathway inh, PD-1 reverse act)
COc1cc(CC(CO)C(CO)Cc2ccc(O)c(OC)c2)ccc1O (configuration not stated)	none
Cc1ccccc1NC(=O)CSc1ncnc2c1sc1nc(N3CCOCC3)c3c(c12)CCCC3	none (no result: Shh pathway inh)
C[C@@H]1CN([C@H](C)CO)C(=O)c2cccc(NC(=O)Nc3ccccc3)c2O[C@@H]1CN(C)Cc1ccc(C(=O)O)cc1	none (no result: PD-1 reverse act)
Cc1ccc(S(=O)(=O)Nc2cccc3c2O[C@@H](CN(C)Cc2ccc(C(F)(F)F)cc2)[C@@H](C)CN([C@@H](C)CO)C3=O)cc1	none
COc1ccc(S(=O)(=O)N(C)CC(=O)Nc2cccc(C(F)(F)F)c2)cc1Cl	none (no result: Shh pathway inh, PD-1 reverse act)
C[C@H]1CN([C@@H](C)CO)C(=O)Cc2cc(NC(=O)CCN3CCOCC3)ccc2O[C@H]1CN(C)Cc1ccc(C(=O)Nc2ccccc2N)cc1	NOMO-1 viab 132 (no result: Shh pathway inh)
COC(=O)c1ccc(CSc2nnc(CN3CCOCC3)n2C)cc1	none (no result: Shh pathway inh)
CC1CCCC(C)N1C(=S)NCCCN1CCOCC1 (configuration not stated)	NOMO-1 viab 110
C[C@@H]1CCCCO[C@H](CN(C)CC2CCCCC2)[C@@H](C)CN([C@H](C)CO)C(=O)c2cc(NC(=O)Nc3ccc(C(F)(F)F)cc3)ccc2O1	NOMO-1 viab 112
C[C@@H]1CN([C@@H](C)CO)C(=O)c2cccc(NS(=O)(=O)c3ccc(F)cc3)c2O[C@@H]1CN(C)Cc1ccc(-c2ccccc2)cc1	NOMO-1 viab 84
COC(=O)CNC(=O)c1cn(-c2ccccc2)nc1-c1cc2ccccc2oc1=O	NOMO-1 viab 111 (no result: Shh pathway inh, PD-1 reverse act)
C[C@@H]1CN([C@@H](C)CO)C(=O)c2cc(NS(=O)(=O)c3ccc(Cl)cc3)ccc2O[C@@H]1CN(C)Cc1ccc(C(F)(F)F)cc1	NOMO-1 viab 123
O=C(CN1C(=O)C2C3C=CC(C4CC34)C2C1=O)Nc1ccc(Oc2ccc(Br)cc2)cc1 (configuration not stated)	NOMO-1 viab 86 (no result: Shh pathway inh)
C[C@@H]1CN([C@H](C)CO)C(=O)c2cccc(NC(=O)c3ccncc3)c2O[C@H]1CN(C)Cc1ccc(Oc2ccccc2)cc1	Shh pathway inh inconclusive, NOMO-1 viab 91
C[C@@H]1CN([C@@H](C)CO)C(=O)c2cccc(NC(=O)c3ccncc3)c2O[C@@H]1CN(C)Cc1ccc(Oc2ccccc2)cc1	none
Cc1cc(Br)c2c(c1)C(O)(CC(=O)c1ccco1)C(=O)N2C (configuration not stated)	NOMO-1 viab 122 (no result: Shh pathway inh)
O=C(O)CCC(=O)Nc1cccc(C(F)(F)F)c1	none (no result: Shh pathway inh, PD-1 reverse act)
O=C(COC(=O)c1ccc(N2C(=O)c3ccccc3C2=O)cc1)c1ccccc1	none
C[C@@H]1CN([C@H](C)CO)C(=O)c2cccc(NC(=O)C3CC3)c2O[C@H]1CN(C)Cc1ccc(C(=O)O)cc1	none
C=C1CC[C@@H]2[C@](C)(CO)[C@H](O)CC[C@@]2(C)[C@@H]1CC(O)C1=CCOC1=O (some centres not stated)	NOMO-1 viab 106
C[C@@H]1CN([C@H](C)CO)C(=O)c2cccc(NC(=O)NC3CCCCC3)c2O[C@H]1CN(C)Cc1ccc(Oc2ccccc2)cc1	NOMO-1 viab 114
C[C@@H]1CCCCO[C@@H](CN(C)Cc2ccc(C(F)(F)F)cc2)[C@@H](C)CN([C@H](C)CO)C(=O)c2cc(NC(=O)Nc3ccc(C(F)(F)F)cc3)ccc2O1	NOMO-1 viab 107
CCn1c(SCC(=O)Nc2ccccc2C(F)(F)F)nnc1-c1cccc(C)c1	none (no result: Shh pathway inh)
Cc1ccc(S(=O)(=O)Nc2ccc3c(c2)C(=O)N([C@H](C)CO)C[C@H](C)[C@H](CN(C)CC2CC2)OCCCC[C@@H](C)O3)cc1	none
COc1ccc(CCC(=O)O)c(O)c1	none
CCc1nc2sc(C)c(C)c2c(=O)n1N	none
CC(=O)OC/C=C(\CO)CC/C=C(\C)CC/C=C(\CC/C=C(\C)COC(C)=O)C(=O)O	none (no result: NOMO-1 viab, PD-1 reverse act)
O=C(CSc1nc2ccccc2c(=O)n1-c1ccc(Cl)cc1)Nc1ccc(Cl)cc1Cl	none (no result: Shh pathway inh)
Cc1cccc(N=Cc2c(Nc3cccc(C)c3)nc3ccccn3c2=O)c1	none
CCc1ccc(C(=O)Nc2nccs2)cc1	none
Cc1ccc(S(=O)(=O)Nc2ccc3c(c2)C(=O)N([C@@H](C)CO)C[C@H](C)[C@@H](CN(C)Cc2ccc(C(F)(F)F)cc2)O3)cc1	NOMO-1 viab inconclusive (no result: Shh pathway inh)
